Reference: PubChem BioAssay AID1438 (Sanford-Burnham Center for Chemical Genomics, 2008)
Among all 2,200 compounds or so, about 45 (2%) were called active. No rule for the calls is given here. These entries were drawn from the full list. Results with a measured potency or affinity are listed apart.

target: Runt-related transcription factor 1 (Homo sapiens) + Core-binding factor subunit beta (Homo sapiens) (UniProt Q01196+Q13951); assay: Runt domain/CBFb-SMMHC interaction disruptors – biochemical, TR-FRET (AID 1438); conditions: at 20 µM, hits give high values
Sequence (Q01196 whole entry, looked up, the tested form may be a part): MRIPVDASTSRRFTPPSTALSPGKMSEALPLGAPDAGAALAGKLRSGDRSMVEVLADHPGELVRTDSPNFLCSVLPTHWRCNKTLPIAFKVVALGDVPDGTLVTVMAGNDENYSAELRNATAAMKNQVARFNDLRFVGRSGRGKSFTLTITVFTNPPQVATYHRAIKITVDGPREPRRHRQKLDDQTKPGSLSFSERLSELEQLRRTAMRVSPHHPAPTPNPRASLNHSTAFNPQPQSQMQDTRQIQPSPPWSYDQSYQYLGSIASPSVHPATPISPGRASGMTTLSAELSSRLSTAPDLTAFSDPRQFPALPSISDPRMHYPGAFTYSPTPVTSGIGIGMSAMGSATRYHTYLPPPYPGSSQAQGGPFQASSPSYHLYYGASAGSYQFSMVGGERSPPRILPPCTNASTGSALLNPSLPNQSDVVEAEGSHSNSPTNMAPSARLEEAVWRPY
Sequence (Q13951 whole entry, looked up, the tested form may be a part): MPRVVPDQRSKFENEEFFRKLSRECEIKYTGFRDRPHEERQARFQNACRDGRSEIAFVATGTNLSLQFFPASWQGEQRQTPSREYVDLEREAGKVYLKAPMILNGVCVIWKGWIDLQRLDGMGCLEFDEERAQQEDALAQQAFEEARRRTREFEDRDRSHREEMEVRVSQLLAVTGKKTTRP

inhibition, active:
Cc1cccn2c(=O)c3cc(C(N)=S)c(=N)n(CCCOC(C)C)c3nc12 63.5%
Cc1cc(N2C(=O)C=CC2=O)c([N+](=O)[O-])cc1C 52.7%
N#Cc1c(NC(=S)NC(=O)c2ccccc2)sc2c1CCN(CCc1ccccc1)C2 52%

inhibition, inactive:
Cc1cc(C)cc(Oc2nc3ccccn3c(=O)c2/C=C(\C#N)C(=O)NC2CCS(=O)(=O)C2)c1 (configuration not stated) -134%
N#Cc1c(NCCO)nc(NCc2ccccc2)c2c1CCN(Cc1ccccc1)C2 48.5%
Cc1cccn2c(=O)c3cc(S(=O)(=O)c4ccc(F)cc4)c(=N)n(Cc4ccco4)c3nc12 -6.5%
COCCCn1c(=NC(=O)c2ccncc2)c(C#N)cc2c(=O)n3cccc(C)c3nc21 14%
Cc1cc(-c2nc3cccnc3s2)ccc1NS(=O)(=O)c1cccs1 -9.2%
COCCN(C(=O)CN1CCc2ccccc2C1)c1c(N)n(Cc2ccccc2)c(=O)[nH]c1=O 23.7%
O=c1c2ccccc2sn1-c1nccs1 -7%
O=C(O)c1c2c(nc3ccccc13)/C(=C/c1ccc(O)cc1)CC2 -6.6%
CSc1nc(NCC(C)C)c2c3c(sc2n1)CN(C)CC3 37.7%
Cn1c(C(=O)NCc2ccccn2)cc2c(=O)n3ccccc3nc21 11.6%
COc1cc(/C=C(\C#N)C(=O)Nc2cccc3ncccc23)cc(OC)c1OC 18.6%
Cc1c(O)ccc2c3c(c(=O)oc12)CCC(C)C3 (configuration not stated) 19.7%
O=C(Cc1nc2ccccc2s1)c1ccc(O)cc1O 15.1%
COC(=O)C1=CN(CC2CCCO2)C=C(C(=O)OC)C1c1ccccc1C(F)(F)F (configuration not stated) 45.6%
CC(=O)c1c(N2CCN(C)CC2)nc(=S)n(Cc2ccccc2)c1C 15.7%
Cc1ccc(-n2c(=O)c(C#N)cc3c(=O)n4cccc(C)c4nc32)cc1 48.6%
COCCN1C=C(C(=O)OC)C(c2ccccc2C(F)(F)F)C(C(=O)OC)=C1 44%
CCOC(=O)C1=C(O)/C(=C/c2cn(CC(=O)N3CCCC3)c3ccccc23)SC1=Nc1ccccc1 4%
COc1ccc2nc(Nc3sc4c(c3C(N)=O)CCCC4)sc2c1 45.1%
CCCOc1c(Br)cc(C2C3=C(CCCC3=O)N(CC)C3=C2C(=O)CCC3)cc1OC -13.6%
O=C(c1ccccc1)c1cc2ccc(O)cc2oc1=O -8.4%
COc1ccc(/C=C2\CCc3c2nc2ccccc2c3C(=O)O)cc1OC -11.1%
COCCCNC(=S)NCCNc1nc2c(C)c(C)ccc2cc1C#N -1.9%
Cc1ccccc1Oc1nc2c(C)cccn2c(=O)c1/C=C(\C#N)C(=O)NC1CCS(=O)(=O)C1 (configuration not stated) -12.5%
Fc1ccc(CSc2nc3ncccc3[nH]2)cc1 -9.6%
Cc1ccccc1C(=O)N=c1c(C#N)cc2c(=O)n3cccc(C)c3nc2n1Cc1ccco1 47%
Cc1cc(=O)oc2cc(OC(=O)c3cncc(Br)c3)ccc12 -4.4%
O=C(c1ccccc1)c1cnc(Nc2ccc(Cl)c(Cl)c2)s1 29.7%
CCCn1c(=N)c(C(=O)NC2CCCC2)cc2c(=O)n3cccc(C)c3nc21 2.5%
CC(C)OCCCn1c(=N)c(C(N)=S)cc2c(=O)n3ccccc3nc21 49.7%
CC(C)OC(=O)CC(=O)CSc1nc2c(cc1C#N)CCCCCC2 38.5%
Cc1cc(=O)oc2c(CN3CC(C)OC(C)C3)c(O)c(Cl)cc12 (configuration not stated) -12.9%
CCc1nnc(NC(=O)c2sc3nc4c(cc3c2N)CCCCCC4)s1 38.3%
CC(C)Cn1c(N)c(C(=O)NCc2cccs2)c2nc3ccccc3nc21 17%
COCc1cc(=O)n2c([nH]c3ccccc32)c1C#N 38.4%
CCCn1c(=N)c(S(=O)(=O)c2ccccc2)cc2c(=O)n3ccccc3nc21 -6.9%
COc1ccc(-n2c(N)c(C(=O)NCc3ccco3)c3nc4ccccc4nc32)cc1 42.9%
COc1ccccc1NC(=O)c1cc2ccc(O)cc2o/c1=N\O -13.2%
CNC(=O)/C(C#N)=C/c1c(N(Cc2ccccc2)Cc2ccccc2)nc2c(C)cccn2c1=O -14.8%
Cc1ccccc1-n1c(=O)c(C#N)cc2c(=O)n3ccccc3nc21 23.6%
COc1nc(N)c(S(=O)(=O)c2ccccc2)cc1C#N 8.9%
Cc1c2c(n3c(nc4ccccc43)c1C#N)N(CCN(C)C)CC2 -12.2%
O=C(Nc1nccs1)c1ccccc1N=Cc1ccccc1 49.3%
c1ccc(-c2onc3cc4c(cc23)OCCO4)cc1 17.4%
COC(=O)Cc1cc(=O)oc2cc(O)ccc12 32.6%
CCOC(=O)CCc1c(C)c(C#N)c2nc3ccccc3n2c1-n1ccnc1 -4%
N#Cc1c(N)n(CCc2ccc(F)cc2)c2nc3ccccc3nc12 32%
CCCN1C2CCCC1CC(NC(=S)Nc1ccc(OC)cc1)C2 (configuration not stated) -12%
COCCn1c(=N)c(C(=O)NCCc2ccc(OC)cc2)cc2c(=O)n3cccc(C)c3nc21 23.3%
CCN1CCc2nc(SCC(=O)Nc3ccc(OC)cc3)c(C#N)cc2C1 20.7%
CC(=O)N1c2ccccc2C2(O)N=C(C)SC12 (configuration not stated) 28.9%
COCCCNC(=O)c1c(N)n(-c2ccccc2)c2nc3ccccc3nc12 -6.7%
CN1CCN(Cc2c(O)ccc3cc(-c4ccccn4)c(=O)oc23)CC1 -17.3%
Cc1cccn2c(=O)c3cc(C(=O)NCc4ccco4)c(=N)n(C(C)C)c3nc12 32.5%
CCOC(=O)C1=C(CSc2nc3c(cc2C#N)CN(C)CC3)OC(N)=C(C#N)C1c1ccc(F)cc1 (configuration not stated) 22.5%
Cc1ccc(C)c(OCCn2cc(/C=C(\C#N)C(=O)NCc3ccco3)c3ccccc32)c1 17.3%
CC1(C)CC(=O)C2=C(C1)Nc1ccccc1NC2 -9.5%
Nc1c(C(=O)NCc2ccco2)c2nc3ccccc3nc2n1CCc1ccccc1 42.7%
c1cc2c(cc1-c1csc(NNC3=NCCCCC3)n1)OCCO2 -4.3%
COc1cccc(C(=O)Nc2nc3c(s2)CN(C)CC3)c1 -21%
O=C(O)c1ccc(N=c2oc3cc(O)ccc3cc2C(=O)NCc2ccccc2)cc1 -1.1%
Cc1cccn2c(=O)c3cc(C(N)=S)c(=N)n(CCCN4CCOCC4)c3nc12 -11.3%
COc1cc(-c2nnc(SCc3cc(=O)oc4cc(O)c(O)cc34)o2)cc(OC)c1OC 49.9%
O=c1cc(-c2ccc(O)cc2)oc2cc(O)c(C3OC(CO)C(O)C(O)C3O)c(O)c12 (configuration not stated) -6.5%
Nc1ccc2c(C(F)(F)F)cc(=O)oc2c1 18.1%
C=C(C)CNC(=S)Nc1sc2c(c1C(=O)OCC)CC(C)(C)OC2 -9.8%
COCCOC(=O)C1=C(C)NC2=C(C(=O)CC(C)(C)C2)C1c1cccnc1 (configuration not stated) 35.5%
COP(=O)(CC(=O)c1ccccc1)CC(=O)c1ccccc1 -7.7%
CCCCn1c2nc3ccccc3nc2c2c(=N)oc(C)nc21 36.7%
COCCCNC(=S)NCCCNc1nc2cc(C)cc(C)c2cc1C#N -6.6%
N#Cc1cc2cc3c(cc2nc1NCCNC(=S)NCCCN1CCOCC1)OCO3 -18.1%
O=C1C=CC(=O)N1c1cccc(-c2ccccc2)c1 -6.3%
Cc1cccc2cc(C#N)c(NCCNS(=O)(=O)c3ccccc3)nc12 -12.6%
COc1ccc(/C=C2/C(=O)ON=C2c2ccccc2)cc1OC -3.7%
CCc1ccc(S(=O)(=O)Nc2ccc(-c3nc4cccnc4s3)cc2)s1 44%
CCOC(=O)c1cc(C(=O)OCC)c2ccccn2c1=O 25.7%
CNS(=O)(=O)c1ccc2nc(NC(=O)c3ccc(N4C(=O)CCC4=O)cc3)sc2c1 -3.6%
COc1cc(N2C(=O)C=CC2=O)c(OC)cc1Cl -8.5%
COCCCNC(=O)c1c(N)n(-c2ccc(S(N)(=O)=O)cc2)c2nc3ccccc3nc12 43.4%
CN1CCc2cc3c(c4c2[C@H]1[C@H](O)c1ccccc1-4)OCO3 18.4%
C=CCNc1nc(NCc2ccccc2)c(C#N)c2c1CN(C)CC2 31.3%
COc1ccc(OCCn2cc(/C=C(\C#N)C(=O)NCc3ccco3)c3ccccc32)cc1 -10.8%
CCc1nnc(NS(=O)(=O)c2ccc(N/C=C/C(=O)c3ccc(OC)cc3)cc2)s1 -1.7%
COc1ccc(C2C3=C(CC(C)(C)CC3=O)Nc3c2c(=O)[nH]c2nc(C)nn32)cc1 (configuration not stated) 17.2%
Cc1ccc(C2C3=C(CC(C)(C)CC3=O)Nc3[nH]c(=S)[nH]c(=O)c32)cc1 (configuration not stated) 39.6%
COc1ccc(C2C=C(c3ccccc3)Nc3ncnn32)cc1 (configuration not stated) 30.8%
COc1ccc(N2C3=C(C(=O)CC(C)(C)C3)C(c3ccccc3OC)C3=C2CC(C)(C)CC3=O)cc1 2.8%
O=C(COC(=O)COc1ccccc1[N+](=O)[O-])NC1CCCC1 -6%
Cc1cccc(C)c1NC(=O)COC(=O)c1c2c(nc3ccccc13)/C(=C\c1ccc3c(c1)OCO3)CCC2 1.3%
